Laboratory results as given in PubChem BioAssay (EPA / NIEHS).
Values joined by “and” are separate entries in the source; they are usually repeats but may differ in a detail not shown here. Identical values can stand only once. Some structures have more than one record in an assay (separate samples or runs), and their calls can disagree. Active and inactive are the calls of the source. Rule for the calls: active = hit-call score of the fitted dose curve at least 0.9, where 1 is the maximum; inactive = score below 0.9.

Biological target: Retinoic acid receptor alpha (Homo sapiens) (UniProt P10276)
Assay: ATG_DR5_RAR_CIS: Attagene CIS-FACTORIAL HepG2 Assay for human Retinoic Acid Receptor Alpha (RARE), DR5 submotif (AID 2282934);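 for AC50: reporter responds to endogenous RAR alpha beta and gamma in HepG2 not RARA alone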
Conditions: HepG2 Attagene cis-factorial RARE DR5 reporter, mRNA; actives raise or lower the signal
Procedure: ATG_CIS is a cell-based, multiplexed-readout assay that uses HepG2, a human liver cell line, with measurements taken at 24 hours after chemical dosing in a 24-well plate.ATG_DR5_RAR_CIS is one of 52 assay component(s) measured or calculated from the ATG_CIS assay. It is designed to make measurements of mRNA induction, a form of inducible reporter, as detected with fluorescence intensity signals by Reverse transcription polymerase chain reaction (RT-PCR) and Capillary electrophoresis technology.Data from the assay component ATG_DR5_RAR_CIS was analyzed into 1 assay endpoint. This assay endpoint, ATG_DR5_CIS, was analyzed with bidirectional fitting relative to DMSO as the negative control and baseline of activity. Using a type of inducible reporter, measures of mRNA for gain or loss-of-signal activity can be used to understand the reporter gene at the transcription factor-level as they relate to the gene RARA and RARB and RARG. Furthermore, this assay endpoint can be referred to as a primary readout, because this assay has produced multiple assay endpoints where this one serves a reporter gene function. To generalize the intended target to other relatable targets, this assay endpoint is annotated to the nuclear receptor intended target family, where the subfamily is non-steroidal.
Human liver HepG2 cells are transiently transfected with multiple reporter transcription units (MRTUs) in 6-well plates using FuGene 6 reagent (Roche; 3 ml FuGene/1 mg DNA). The MRTU constructs are regulated by a cis-regulating element (promoter). […] A major difference between the CIS and TRANS system is that in CIS activities of endogenous TFs are measured, whereas the TRANS assay evaluates changes in activities of exogenous, chimeric NR-Gal4 proteins. […] At the end of 24 hour incubation, total RNA was isolated using TriZol reagent (Invitrogen). The isolated RNA is then reverse-transcribed using oligo(dT) primer and Mo-MLV reverse transcriptase (Invitrogen) with DNAse I (Ambion) treatment for 30 min. The one-tenth of the produced cDNA was amplified by PCR using Taq DNA polymerase (Invitrogen) and two reporter sequence-specific primers. The PCR products were fluorescently labeled by primer extension with 6-arboxyfluorescein (6-FAM) 5'-labeled reporter sequence-specific primer (2 min at 95 C, 20 s at 68 C and 10 min at 72 C) and these products were digested with 5U of HpaI (New England Biolabs) for 2h at 37 C. The fragments were purified using Qiaquick PCR columns (Qiagen), analyzed on an ABI 3130xL genetic analyzer (Applied Biosystems) with peak positions identified by using a set of X-rhodamine (ROX)-labeled MapMarker1000 molecular weight standards (BioVentures). The raw capillary electrophoresis data was processed using Attagraph software (Attagene).

Retinoic acid receptor alpha (Homo sapiens), sequence (P10276 whole entry, looked up): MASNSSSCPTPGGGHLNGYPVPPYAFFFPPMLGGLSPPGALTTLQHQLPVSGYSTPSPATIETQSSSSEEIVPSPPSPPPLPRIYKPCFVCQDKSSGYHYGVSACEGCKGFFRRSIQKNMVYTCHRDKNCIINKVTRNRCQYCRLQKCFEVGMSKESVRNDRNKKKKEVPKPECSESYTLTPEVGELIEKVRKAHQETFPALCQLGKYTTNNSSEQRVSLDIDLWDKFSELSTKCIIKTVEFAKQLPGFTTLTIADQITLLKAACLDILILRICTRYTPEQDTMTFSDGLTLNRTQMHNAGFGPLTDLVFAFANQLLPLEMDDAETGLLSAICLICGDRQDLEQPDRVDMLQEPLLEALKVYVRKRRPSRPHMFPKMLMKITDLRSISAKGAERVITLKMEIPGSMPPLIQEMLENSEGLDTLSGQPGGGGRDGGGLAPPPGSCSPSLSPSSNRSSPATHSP

Question: How did the outcome turn out when `CCN(CC)C(=O)SCc1ccc(Cl)cc1` was run?
Answer: inactive

Question: For `CNC(=O)Oc1ccccc1OC(C)C`, which outcome is on record?
Answer: inactive

Question: Which outcome does the source give for `O=C(O)CCCOc1ccc(Cl)cc1Cl` here?
Answer: inactive

Question: For `CC1(C)C(C=C(Cl)Cl)C1C(=O)OC(C#N)c1ccc(F)c(Oc2ccccc2)c1` (stereo not given), which AC50 is on record?
Answer: 2.57 µM (active)

Question: `Cc1[nH]c(=O)n(C(C)(C)C)c(=O)c1Cl` was tested. Which outcome did it give?
Answer: inactive

Question: How did the outcome turn out when `Oc1ccc(Cl)cc1Cc1ccccc1` was run?
Answer: inactive

Question: `CC(C)N(C(=O)COc1nnc(C(F)(F)F)s1)c1ccc(F)cc1` was tested. Which outcome did it give?
Answer: inactive

Question: How did the outcome turn out when `COC(=O)c1ccccc1S(=O)(=O)NC(=O)N(C)c1nc(C)nc(OC)n1` was run?
Answer: inactive

Question: Which outcome does the source give for `N#CN` here?
Answer: inactive

Question: With `ClC1C(Cl)C(Cl)C(Cl)C(Cl)C1Cl` (stereo not given) as the compound, how does the outcome read?
Answer: inactive

Question: And the AC50?
Answer: 11 µM (active) and 5.74 µM (active)

Question: Which outcome does the source give for `COC(=O)c1ccccc1S(=O)(=O)NC(=O)Nc1nc(C)nc(OC)n1` here?
Answer: inactive

Question: Which AC50 does the source give for `CCOC1Oc2ccc(OS(C)(=O)=O)cc2C1(C)C` (stereo not given) here?
Answer: 12.5 µM (active)

Question: `CC(C)(C)C(O)/C(=C\c1ccc(Cl)cc1Cl)n1cncn1` (stereo not given) was tested. Which outcome did it give?
Answer: inactive

Question: For `Cc1cc(C)nc(NC(=O)NS(=O)(=O)c2ccccc2C(=O)OC2COC2)n1`, which outcome is on record?
Answer: inactive

Question: `CCCN(CCOc1c(Cl)cc(Cl)cc1Cl)C(=O)n1ccnc1` was tested. Which outcome did it give?
Answer: inactive

Question: What about the AC50 of the same compound?
Answer: 3.01 µM (active)

Question: With `CC(C)OC(=O)Nc1cccc(Cl)c1` as the compound, how does the outcome read?
Answer: inactive

Question: With `N#Cc1c(Cl)c(Cl)c(Cl)c(C#N)c1Cl` as the compound, how does the AC50 read?
Answer: 0.167 µM (active)

Question: How did the outcome turn out when `C[C@H]1[C@H](c2ccc(Cl)cc2)SC(=O)N1C(=O)NC1CCCCC1` was run?
Answer: inactive

Question: How did the outcome turn out when `[2H]C1([2H])[n+]2ccccc2-c2cccc[n+]2C1([2H])[2H]` was run?
Answer: inactive

Question: `O=S1OCC2C(CO1)C1(Cl)C(Cl)=C(Cl)C2(Cl)C1(Cl)Cl` (stereo not given) was tested. Which outcome did it give?
Answer: inactive

Question: Which outcome does the source give for `Clc1ccccc1-c1nnc(-c2ccccc2Cl)nn1` here?
Answer: inactive

Question: For `CCC(C)(C)C(=O)OC1=C(c2ccc(Cl)cc2Cl)C(=O)OC12CCCCC2`, which outcome is on record?
Answer: inactive

Question: `O=[N+]([O-])c1c(Cl)c(Cl)c(Cl)c(Cl)c1Cl` was tested. Which AC50 did it give?
Answer: 13.2 µM (active)

Question: How did the AC50 turn out when `CC(C)(C)C(O)C(Oc1ccc(Cl)cc1)n1cncn1` (stereo not given) was run?
Answer: 4.35 µM (active) and 4.55 µM (active) and 7.16 µM (active)

Question: And the outcome?
Answer: inactive

Question: `CCC(C)(NC(=O)c1cc(Cl)c(C)c(Cl)c1)C(=O)CCl` (stereo not given) was tested. Which outcome did it give?
Answer: inactive

Question: How did the outcome turn out when `O=[N+]([O-])/N=C1\NCCN1Cc1ccc(Cl)nc1` was run?
Answer: inactive

Question: Which outcome does the source give for `CCOCN(C(=O)CCl)c1c(C)cccc1CC` here?
Answer: inactive

Question: How did the outcome turn out when `CCOc1nc(NC)nc(NC(=O)NS(=O)(=O)c2ccccc2C(=O)OC)n1` was run?
Answer: inactive

Question: `CN1CSC(=S)N(C)C1` was tested. Which outcome did it give?
Answer: inactive

Question: With `COc1nn(CSP(=S)(OC)OC)c(=O)s1` as the compound, how does the outcome read?
Answer: inactive

Question: With `CCC(C)Nc1c([N+](=O)[O-])cc(C(C)(C)C)cc1[N+](=O)[O-]` (stereo not given) as the compound, how does the AC50 read?
Answer: 6.5 µM (active)

Question: With `COc1cc(OC)nc(NC(=O)NS(=O)(=O)c2cc(NC=O)ccc2C(=O)N(C)C)n1` as the compound, how does the outcome read?
Answer: inactive

Question: With `O=C(Nc1ccccc1)Nc1cnns1` as the compound, how does the outcome read?
Answer: inactive

Question: For `CC1(c2ccc(Oc3ccccc3)cc2)OC(=O)N(Nc2ccccc2)C1=O` (stereo not given), which outcome is on record?
Answer: inactive

Question: How did the outcome turn out when `CCc1ccc(C(=O)NN(C(=O)c2cc(C)cc(C)c2)C(C)(C)C)cc1` was run?
Answer: inactive

Question: With `CCS(=O)(=O)c1cccnc1S(=O)(=O)NC(=O)Nc1nc(OC)cc(OC)n1` as the compound, how does the outcome read?
Answer: inactive

Question: Which outcome does the source give for `COP(=S)(OC)Oc1ccc(SC)c(C)c1` here?
Answer: inactive
